Source: PubChem BioAssay (National Center for Advancing Translational Sciences (NCATS))
Hits are enriched below; roughly 7.9% of the tested compounds scored in any of these assays.
KB-3-1 tox: kills parental KB-3-1 adenocarcinoma cells | KB-3-1 viability, CellTiter-Glo ATP luminescence, 72 h | Potency, µM (titrated, usually from 46.1 µM), most hits filed as cytotoxic | 400,000 compounds, 1.4% hits; note: % is set by controls: 0 for no effect and ±100 for the full control effect; nearly all actives have a fitted effect of over 60% in size
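Luminescent ATP read-out (CellTiter-Glo) measures survival of drug-naive KB-3-1 cells after 72 h compound exposure at 37 °C. Titration series was screened from lowest to highest concentration, with DMSO vehicle plates as background controls.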
SW480 rereplic: DNA re-replication induction in SW480 cells | SW480 DNA re-replication, Hoechst DNA content imaging, 48 h | AID 624297 | Potency, µM (series often up to 46.1 µM), without a hit: at the highest dose re-replication activation, actives largely listed as activators | 340,000 compounds, 1.8% hits; note: % of control where 0% means no effect; nearly all actives have a fitted effect of over 55% in size
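Per well, 250 cells were exposed to pinned compound for 48 hr. Nuclear DNA was visualised with Hoechst (40 min, 37 C) and total object intensity recorded by fluorescence scanning.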
HT1080 IDH1KD tx: kills HT-1080 cells with IDH1 knockdown | HT-1080 IDH1 knockdown viability, ATP luminescence, 48 h | 360,000 compounds, 2% hits | AID 686971 | Potency, µM (top dose mostly 46.1 µM), without a hit: top-dose activity, negative = toxicity, usual class: cytotoxic;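 note: 0% = DMSO wells and -100% = cell-free medium wells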
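In this qHTS, HT-1080 cells depleted of IDH1 are exposed for 48 h at 37 °C to compound titrations. Toxicity is scored from CellTiter-Glo luminescence, with DMSO as full viability and medium alone as none.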
HT1080-NT tox: kills 2HG-producing HT-1080-NT fibrosarcoma cells; HT-1080-NT fibrosarcoma viability, CellTiter-Glo ATP luminescence, 48 h; Potency, µM (highest dose often 46.1 µM), inactives show top-dose activity, negative = less viability, most hits filed as cytotoxic; 360,000 compounds, 1.6% hits; AID 686970;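 note: NT is the 2HG producing partner of a matched IDH1 knockdown line; 0% = DMSO-treated cells and -100% = media-only wells without cells; nearly all actives have a fitted effect of over 55% in size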
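Compounds were tested in concentration-response format on HT-1080-NT cells for 48 hours at 37 degrees C. Cell viability came from CellTiter-Glo luminescence; curves were classified by r2, response magnitude and activity.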
KB-V1 cytotox: KB-V1 MDR subline cytotoxicity; KB-V1 MDR cells viability, CellTiter-Glo, 72 h; Potency, µM (series often up to 46.1 µM), hits mostly cytotoxic; 400,000 compounds, 3.4% hits; note: % is set by controls: 0 for no effect and ±100 for the full control effect; nearly all actives have a fitted effect of over 60% in size
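Compound-treated KB-V1 multidrug-resistant cells, 72 h, 37 degrees C; viability by CellTiter-Glo. Fitted qHTS curves give the values.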
MCF10A rerep: DNA re-replication induction in MCF 10a cells. 350,000 compounds, 2.9% hits. MCF 10A DNA re-replication, Hoechst nuclear intensity, 48 h. Potency, µM (series often up to 46.1 µM), inactives show at the highest dose activity, positive = re-replication, actives largely listed as activators; note: % of control where 0% means no effect; nearly all actives have a fitted effect of over 50% in size
* = called active by the depositor; i = inactive; ? = inconclusive; · = no result shown; [ ] = remark or other dose. Calls come from the whole dose curve; as a rule, active = well fitted curve in the direction sought with a large enough effect; inconclusive = small, poorly fitted or top-dose-only effect, or another doubt; inactive = no such curve, though single readings can be large; an effect the other way counts as inactive or inconclusive. Potency is the fitted concentration of half-maximal effect.

SMILES	KB-3-1 tox	SW480 rereplic	HT1080 IDH1KD tx	HT1080-NT tox	KB-V1 cytotox	MCF10A rerep
N/C(=N\OC(=O)N1CCOCC1)c1ccc(Br)cc1	i	?	-19%	?	21µM*	?
COc1ccc(CNC(=O)c2ccc(S(=O)(=O)N3CC(C)CC(C)C3)cc2)cc1OC (stereo unspecified)	i	9%	-8%	-4%	7.3µM*	5%
COc1cccc(C(=O)NC2(C(F)(F)F)N=C3SCCN3C2=O)c1 (stereo unspecified)	i	-6%	-1%	-18%	i	-4%
COc1ccc2oc(C(=O)N(C)CCOc3ccc(Cl)cc3)c(C)c2c1	i	5%	-1%	10%	i	9%
Cc1ccc(C(=O)N/N=C\c2ccc(Br)o2)o1	i	-1%	19%	14%	i	2%
CC(C)CCn1c(N)c(S(=O)(=O)c2cccs2)c2nc3ccccc3nc21	i	?	?	22µM*	21µM*	16%
O=C(c1ccc(Cn2c(=S)[nH]c3ccc(Br)cc3c2=O)cc1)N1CCN(C2CCCCC2)CC1	?	?	5%	0%	18µM*	?
COc1ccc(CCNC(=O)c2c(C)nn(CC(C)C)c2Cl)cc1	i	-3%	-3%	0%	?	3%
O=C(CN1CCN(c2ccccn2)CC1)Nc1ccccc1Br	i	0%	0%	3%	i	13%
Cc1cccc(NC(=O)CN(C)S(=O)(=O)c2ccc(Cl)cc2)n1	i	-7%	-16%	1%	16µM*	-2%
O=C(Nc1ccnc(-c2cccnc2)n1)c1ccc(Cl)cc1	i	-2%	?	10%	i	2%
COc1cccc2c1C(=O)c1c(O)c3c(c(O)c1C2=O)CC(O)(C(C)=O)CC3OC1CC(N(C)C)C(O)C(C)O1 (stereo unspecified)	?	?	0.73µM*	?	7.3µM*	-1%
CCOC(=O)CCc1c(C)nc(SCCCn2c(=O)[nH]c3ccccc32)c(C#N)c1C	i	-3%	-3%	2%	?	?
COc1ccccc1-c1nnc(N)s1	i	1%	2%	0%	i	-1%
Cc1ccc(C2=NN(C(=O)CCl)C(c3ccco3)C2)o1 (stereo unspecified)	?	?	7.3µM*	6.5µM*	?	21µM*
O=C1CC(c2ccccc2)CC(O)=C1C=NCc1ccccc1 (stereo unspecified)	i	14%	-8%	0%	i	?
Cc1ccc(S(=O)(=O)NCC(c2ccco2)S(=O)(=O)c2ccccc2)cc1 (stereo unspecified)	i	6%	-1%	5%	i	?
NS(=O)(=O)c1cc2c(cc1Cl)N[C@@H](C(Cl)Cl)NS2(=O)=O	·	3%[20.6 µM]	·	·	·	11%[20.6 µM]
COc1ccc(-c2csc(NC(=O)CSc3ccc(Br)cc3)n2)c(OC)c1	i	0%	-4%	-3%	i	0%
O=c1c2ccccc2oc2cc(NCCCN3CCOCC3)ccc12	i	?	-1%	-4%	i	16µM*
COc1cc(CN2CCCC(CO)(Cc3cccc(Cl)c3)C2)cc(OC)c1O (stereo unspecified)	i	?	0%	-13%	i	?
CCOc1cc(/C=C2\SC(=Nc3ccc(CC)cc3)NC2=O)ccc1OCC(=O)O	i	?	11%	14%	i	18µM*
CCCCn1c(N)c(N(Cc2ccccc2OC)C(=O)c2ccc([N+](=O)[O-])s2)c(=O)[nH]c1=O	?	21µM*	-10%	-18%	i	?
Cc1ccc2nc(NC(=O)c3cc(=O)c4cc(Cl)ccc4o3)sc2c1	i	·	·	·	i	·
COc1ccc(CCNC(=O)c2ccc3c(c2)CCN3S(=O)(=O)c2ccccc2)cc1OC	i	·	·	·	i	·
SMILES	KB-3-1 tox	SW480 rereplic	HT1080 IDH1KD tx	HT1080-NT tox	KB-V1 cytotox	MCF10A rerep
C=C(C(=O)c1ccccc1)C(C)C(=C)C(=O)c1ccccc1	?	7.3µM*	5.8µM*	8.2µM*	3.3µM*	2.9µM*
OC[C@H]1O[C@@H](c2nc(-c3cccc4ccccc34)no2)[C@H](O)[C@@H]1O	i	·	-16%	?	i	·
COc1coc(/C=C/C(=O)O)cc1=O	i	1.5µM*	17%	18%	i	-1%
CC(/C=N/n1c(C2CCCCC2)n[nH]c1=S)=C\c1ccccc1	i	?	-18%	-17%	i	21µM*
CCOc1ccc(S(=O)(=O)Nc2cc(OC)ccc2OC)cc1	0.1µM*	0.41µM*	?	0.18µM*	0.41µM*	?
COc1cc(/C=C/c2onc(C)c2[N+](=O)[O-])cc(OC)c1OC	i	-10%	11%	-1%	i	1%
COc1ccc(-c2cc(=O)c3cc(O)ccc3o2)cc1	i	-7%	-19%	-11%	?	-2%
CC1Sc2ccc(S(=O)(=O)N3CCC(C(=O)Nc4cccc(Cl)c4)CC3)cc2NC1=O (stereo unspecified)	15µM*	?	?	?	i	1%
CCCS(=O)(=O)NC(=O)C1(C)CCCN(C(=O)c2ccc3c(c2)OCO3)C1 (stereo unspecified)	i	·	0%	27%	i	·
CC(C)N(Cc1ccccc1)C(=O)c1nc(-c2ccc(Cl)cc2)n2c1CCCCC2	i	·	·	·	16µM*	·
CC(=O)Nc1ccc(NC(=O)C2Cc3c(-c4cccc(NC(C)=O)c4)ccnc3O2)cc1 (stereo unspecified)	i	·	23%	0%	i	·
COC(=O)c1sccc1NC(=O)CSc1ccc(Cl)cc1	i	5%	8%	20%	23µM*	19%
CC(=O)OC1(C(C)=O)CCC2C3CC(C(F)(F)F)C4=CC(=O)CCC4(C)C3CCC21C (stereo unspecified)	i	?	21µM*	18µM*	i	159%
Cc1cc(C)nc(SCC(=O)Nc2ccccc2[N+](=O)[O-])n1	i	-3%	4%	4%	23µM*	1%
Cc1ccc2nc(-c3sc4nc(C)cc(C)c4c3N)[nH]c2c1	?	12µM*	3%	3%	?	10µM*
